# Bioassay records as filed in PubChem.
# Gal4-VP16 FLuc: VP16 counterscreen qHTS for inhibitors of ROR gamma transcriptional activity | Drosophila S2 Gal4-VP16 UAS-luciferase, luminescence, 20 h | AID 2546, 2010 | Potency, µM (doses to about 53.6 µM), for inactives: at the top dose activity, negative = inhibition, usual class: inhibitors | 310,000 tested, 3.5% active;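 note: Gal4-VP16 expression switched on by copper sulfate through the metallothionein promoter; nearly all actives have a fitted effect of over 50% in size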
# TDP1 cell CPT: qHTS for Inhibitors of human tyrosyl-DNA phosphodiesterase 1 (TDP1): qHTS in cells in presence of CPT. chicken DT40 Tdp1-/-;hTDP1 cells + 20 nM CPT, ATP luminescence, 48 h. Potency, µM (top dose mostly 46.2 µM), without a hit: top-dose activity change, negative = growth inhibition, actives largely listed as inhibitors. 420,000 tested, 12% active. AID 686979, 2013; note: nearly all actives have a fitted effect of over 55% in size
#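 Chicken DT40 Tdp1-/- cells stably complemented with human TDP1 were seeded at 400 cells/well in medium containing 20 nM camptothecin, exposed to pin-transferred compounds, and grown at 37 °C for at least 48 hr. Viability was read as ATP luminescence.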
# ALOX12 inh: Primary qHTS assay for inhibitors of human arachidonate 12S-lipoxygenase (ALOX12): Round 2; AID 1671190, 2021; purified 12hLO, xylenol orange hydroperoxide absorbance; 580,000 tested, 1.1% active; Potency, µM (top dose mostly 108 µM), for the others: at the top dose activity change, negative = inhibition, actives largely listed as inhibitors
# Target sequence (P18054 whole entry, looked up): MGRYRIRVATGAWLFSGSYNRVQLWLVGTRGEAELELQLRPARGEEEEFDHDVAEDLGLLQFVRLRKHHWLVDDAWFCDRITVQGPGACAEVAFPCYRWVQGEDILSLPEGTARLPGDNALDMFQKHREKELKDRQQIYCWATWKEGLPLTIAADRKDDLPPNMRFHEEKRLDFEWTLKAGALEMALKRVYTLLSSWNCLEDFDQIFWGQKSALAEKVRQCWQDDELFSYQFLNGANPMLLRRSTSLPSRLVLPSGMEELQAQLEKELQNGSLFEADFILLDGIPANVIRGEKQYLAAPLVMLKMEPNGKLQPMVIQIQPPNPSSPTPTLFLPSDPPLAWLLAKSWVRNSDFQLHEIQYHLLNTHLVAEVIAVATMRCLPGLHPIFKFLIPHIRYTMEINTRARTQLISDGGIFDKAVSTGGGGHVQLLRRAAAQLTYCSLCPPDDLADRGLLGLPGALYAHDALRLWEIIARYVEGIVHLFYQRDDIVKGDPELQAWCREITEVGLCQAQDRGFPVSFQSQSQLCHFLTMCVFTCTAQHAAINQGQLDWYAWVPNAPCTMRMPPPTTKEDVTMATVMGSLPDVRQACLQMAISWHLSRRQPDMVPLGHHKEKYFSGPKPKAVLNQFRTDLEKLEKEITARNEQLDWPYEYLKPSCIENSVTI
#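 Purified human 12hLO (150 nM final) in 25 mM Hepes, 0.01% Triton X-100, pH 7.0 was preincubated 15 min at room temperature with compound. Then 40 uM arachidonic acid was added, 30 min. Hydroperoxide was read by Fe-XO absorbance ratio 573/405 nm.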
# ELG1 repair inh: qHTS screen for small molecules that inhibit ELG1-dependent DNA repair in human embryonic kidney (HEK293T) cells expressing luciferase-tagged ELG1 | HEK293T ELG1-luciferase reporter, luminescence, 16 h; DNA damage induced by 5-fluorouridine | Potency, µM (top dose mostly 46.1 µM), for inactives: at the top dose activity change, negative = inhibition, usual class: inhibitors | 330,000 tested, 2.3% active; note: nearly all actives have a fitted effect of over 55% in size
#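 In this reporter screen, reduction of luminescence relative to DMSO vehicle indicated activity. Compounds and 5-fluorouridine were added together to 2,000 cells per well, incubated for 16 hr at 37 °C, then developed with ONE-Glo.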
# RORgamma inh: qHTS for inhibitors of ROR gamma transcriptional activity; Drosophila S2 Gal4-RORgamma UAS-luciferase reporter, 20 h; Potency, µM (highest dose often 53.6 µM), without a hit: at the highest dose activity change, negative = inhibition, usual class: inhibitors; 310,000 tested, 5.4% active; note: nearly all actives have a fitted effect of over 60% in size
#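 Stably transfected Drosophila Schneider cells are the test system, with ROR gamma fused to Gal4 and luciferase under UAS control; luminescence is read after 20 hr of 700 uM copper sulfate induction at ambient temperature.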
# TDP1 cell noCPT: qHTS for Inhibitors of human tyrosyl-DNA phosphodiesterase 1 (TDP1): qHTS in cells in absence of CPT; DT40 Tdp1-/- hTDP1 cells, no CPT, ATP luminescence, 48 h; Potency, µM (doses to about 46.2 µM), for inactives: at the highest dose activity change, negative = growth inhibition, most hits filed as inhibitors; 420,000 tested, 15% active; AID 686978, 2013; note: nearly all actives have a fitted effect of over 55% in size
#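 Compound effects on proliferation are scored in DT40 Tdp1-/-;hTDP1 cells in the absence of CPT. ATP levels (CellTiter-Glo luminescence) are recorded after a ≥48 hr, 37 °C incubation.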
# Numbers without * were called inactive; ? = inconclusive; · = not tested or not shown; [ ] = another dose, or the depositor's remark. Shown are actives, neighbours in structure and some others; about 15% of the full set was active somewhere. Calls come from the whole dose curve; as a rule, active = well fitted curve in the direction sought with a large enough effect; inconclusive = small, poorly fitted or top-dose-only effect, or another doubt; inactive = no such curve, though single readings can be large; an effect the other way counts as inactive or inconclusive. % is set by controls: 0 for no effect and ±100 for the full control effect; potency is the fitted concentration of half-maximal effect.
SMILES,Gal4-VP16 FLuc,TDP1 cell CPT,ALOX12 inh,ELG1 repair inh,RORgamma inh,TDP1 cell noCPT
O=C(Cn1nc2n(c1=O)CCCC2)Nc1ccc(F)cc1,·,·,-1%,·,·,·
CCOC(=O)C[n+]1c(C)csc1C,-9%,0%,-7%,-9%,13%,2%
Nc1cnn(Cc2ccc(F)cc2)c1,2%,8%,?,-27%,2%,14%
Cc1cccc(-c2nc(CN3CCCC(C(=O)N4CCN(c5cc(Cl)ccc5C)CC4)C3)c(C)o2)c1 (configuration not stated),·,16µM*,?,·,·,21µM*
CC(C)C(C)NC(=O)c1ccccc1Br (configuration not stated),·,·,3%,·,·,·
Cc1cccc(N2CCN(C(=O)CCCSc3nc4ccccc4[nH]3)CC2)c1C,22µM*,16µM*,-9%,?,?,?
CCS(=O)(=O)N1CCc2cc(C(=O)N3CCN(c4cccc(C(F)(F)F)c4)CC3)ccc21,·,?,?,·,·,23µM*
Fc1ccc(NC(=S)Nc2ccc(Cl)cc2Cl)cc1,7%,?,?,?,?,26µM*
OC(CNCc1ccccc1)Cn1ccc2ccccc21 (configuration not stated),-4%,-19%,?,-7%,11%,-8%
COc1ccc(-c2cc3ccccc3oc2=O)cc1NC(=S)NC(=O)c1ccc2c(c1)OCCO2,0%,12µM*,-14%,?,?,9.2µM*
CCOc1ccc(C(=O)N(c2ccc(C)cc2)C2C=CS(=O)(=O)C2)cc1 (configuration not stated),·,·,1%,·,·,·
NS(=O)(=O)c1ccc(CCC(=O)Nc2nc3c(s2)CCCC3)cc1,·,·,-6%,·,·,·
Brc1ccc(CNc2ccc3ncccc3c2)cc1,7.1µM*,21µM*,-35%,?,?,12µM*
CC(=O)N1c2ccc(Cl)cc2C2C=CCC2C1c1cccc2ccccc12 (configuration not stated),22µM*,23µM*,·,23µM*,?,?
CC1=C(C(=O)N2CCCCCC2)CC(CC(=O)NC2CCCCC2)C(=O)N1Cc1ccc(C(C)(C)C)cc1 (configuration not stated),·,15µM*,-4%,·,·,21µM*
c1ccc(CN2CCC(Nc3ncnc4sccc34)CC2)cc1,?,10%,-13%,6.5µM*,?,2%
O=C(CNc1cc(S(=O)(=O)N2CCOCC2)ccc1N1CCCC1)Nc1ccc(Cl)cc1F,·,?,?,·,·,13µM*
CCCN(CCC)S(=O)(=O)c1ccc(NC(=O)Cn2cnc3c2c(=O)n(C)c(=O)n3C)cc1,·,·,4%,·,·,·
O=C(O)C1CC2(CCN(C(=O)CCCn3ccnc3)CC2)CN1 (configuration not stated),·,·,17%,·,·,·
Fc1ccc(NC(=S)N2CCn3cccc3C2c2cccnc2)cc1 (configuration not stated),3%,-10%,?,-6%,9%,-3%
O=C(CSc1nc(-c2ccccc2)cs1)NC(=O)NCc1ccco1,?,-12%,11%,18µM*,?,-13%
Cc1ccc2nc(-c3ccccn3)cc(C(=O)N3CCN(c4ncccn4)CC3)c2c1,-2%,21µM*,153%,?,4%,13µM*
COc1ccc(Cl)cc1NC(=O)C1CCCN(c2ncnc3onc(C)c23)C1 (configuration not stated),·,18µM*,-3%,·,·,23µM*
CCn1c(/C=C\c2ccccc2C)nc2ccccc2c1=O,28%,23µM*,4%,-16%,-17%,13µM*
COc1ccc(-c2csc(N(CC3CCCO3)C(=O)c3ccccc3)n2)cc1 (configuration not stated),-1%,?,-16%,8.2µM*,8%,?
SMILES,Gal4-VP16 FLuc,TDP1 cell CPT,ALOX12 inh,ELG1 repair inh,RORgamma inh,TDP1 cell noCPT
CCn1c(=O)c(CCC(=O)NCCN2CCOCC2)c(C)c2c(C)nn(-c3ccccc3)c21,-20%,21µM*,-4%,-20%,-38%,?
COc1ccc2cc(C(=O)N3CCN(Cc4ccccc4)CC3)c(C)nc2c1,·,·,20%,·,·,·
Cc1nnsc1C(=O)Nc1ccc(S(=O)(=O)N2CCOCC2)cc1,·,·,-27%,·,·,·
CC1=C(C(=O)Nc2ccccc2C(=O)NCc2ccccc2)SCCO1,4%,?,0%,-2%,7%,?
COc1ccc(-c2nc3c(c(SCC(=O)Nc4cc(C)cc(C)c4)n2)Cc2c(CO)cnc(C)c2O3)cc1,·,-4%,-24%,·,·,-12%
Cc1ccc(CNC(=O)c2cc(-c3ccccc3C)nn2CC2CC(c3cccnc3)=NO2)cc1 (configuration not stated),·,?,?,?,·,21µM*
Cc1ccc(C(=O)N2CCC3(CC2)c2[nH]c4ccccc4c2CCN3C)cn1,·,·,15%,·,·,·
CCc1ccc(CCC(=O)Nc2nccs2)o1,4%,1%,-6%,?,-26%,-5%
CC(C)c1nnc(NC(=O)c2nn(C(C)C)c(=O)c3ccccc23)s1,·,·,-21%,·,·,·
O=C(NNC1=C(C(=O)C(F)(F)F)CCC1)c1ccccc1O,?,16µM*,52%,?,11µM*,21µM*
CCOC(=O)c1c(NC(=O)c2ccco2)sc2c1CCCC2,-4%,?,0%,2%,0%,?
